Screen size: about 330,000 compounds; about 10,000 (3%) were called active. What follows is part of a selection rich in actives, with near analogues and random picks from the rest. A number with no mark means an inactive call.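 The calls were made as follows: active = inhibition of at least 50% at 8 µM in the primary screen; inactive = the rest.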

As a reminder, the inhibition is the relative decrease from the control value, in per cent.

Protein Mdm4 (Homo sapiens) + E3 ubiquitin-protein ligase Mdm2 (Homo sapiens), sequence (O15151 whole entry, looked up): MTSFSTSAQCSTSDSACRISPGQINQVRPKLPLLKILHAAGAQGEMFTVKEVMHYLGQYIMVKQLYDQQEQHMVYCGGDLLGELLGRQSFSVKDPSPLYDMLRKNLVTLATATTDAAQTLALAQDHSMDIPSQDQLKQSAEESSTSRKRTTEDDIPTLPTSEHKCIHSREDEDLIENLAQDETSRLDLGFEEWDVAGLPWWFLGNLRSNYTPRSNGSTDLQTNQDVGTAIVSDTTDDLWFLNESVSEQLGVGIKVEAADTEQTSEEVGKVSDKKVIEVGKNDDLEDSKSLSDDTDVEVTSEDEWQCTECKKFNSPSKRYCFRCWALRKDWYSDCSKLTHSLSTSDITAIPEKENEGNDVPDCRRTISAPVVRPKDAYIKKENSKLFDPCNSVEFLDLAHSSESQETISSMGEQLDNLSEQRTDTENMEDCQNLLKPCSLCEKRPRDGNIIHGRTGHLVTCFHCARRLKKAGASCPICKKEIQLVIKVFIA
Protein Mdm4 (Homo sapiens) + E3 ubiquitin-protein ligase Mdm2 (Homo sapiens), sequence (Q00987 whole entry, looked up): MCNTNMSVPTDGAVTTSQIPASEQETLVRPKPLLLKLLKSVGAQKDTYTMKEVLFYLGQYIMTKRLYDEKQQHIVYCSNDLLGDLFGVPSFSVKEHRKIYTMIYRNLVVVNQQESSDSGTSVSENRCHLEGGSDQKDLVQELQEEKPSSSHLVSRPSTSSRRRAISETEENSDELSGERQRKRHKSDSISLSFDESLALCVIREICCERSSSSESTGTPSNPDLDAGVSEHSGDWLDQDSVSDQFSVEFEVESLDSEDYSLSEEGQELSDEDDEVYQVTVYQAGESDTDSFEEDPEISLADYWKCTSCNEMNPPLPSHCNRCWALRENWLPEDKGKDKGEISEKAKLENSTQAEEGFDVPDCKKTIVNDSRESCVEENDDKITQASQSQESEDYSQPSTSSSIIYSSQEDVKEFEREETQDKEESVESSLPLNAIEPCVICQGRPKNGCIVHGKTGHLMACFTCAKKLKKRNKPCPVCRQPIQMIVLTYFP

The assay has as its target Protein Mdm4 (Homo sapiens) + E3 ubiquitin-protein ligase Mdm2 (Homo sapiens) (UniProt O15151+Q00987). The experiment in a line: disruptors of Mdm2/MdmX RING complex – cell-based, luminescence, split luciferase, SaOS-2, uHTS, primary screen (AID 485346). The note with it: SaOS-2 split-luciferase Mdm2/MdmX complementation, at 8 µM, hits give high values.
As for `C=C1CCN([C@H](C(=O)NCc2cc(OC)c(OC)c(OC)c2)C(C)C)S(=O)(=O)c2ccccc21`, the inhibition is -24.7%. `Cc1cccc(N2O[C@H]3C=CC2CCCC3)n1`: the inhibition is 15.6%. Consider `CC(C)CC(NC(=O)C1CCCN1C(=O)[C@@H](C)NC(=O)OCc1ccccc1)C(=O)NCC(N)=O` (stereo partly specified), for which the inhibition is -21.6%. Next, `O=C(Oc1c(-c2ccco2)oc2ccccc2c1=O)c1cccnc1`: 56.6% (active); `COC(=O)c1cc(NC(=O)Cc2ccccc2[N+](=O)[O-])ccc1Cl`: -1.62%; `CCOC(=O)C1CSC(CC(=O)Nc2ccc(OCC)cc2)C(=O)N1` (stereo unspecified): 9.79%. The same measure for `CC(C)NC(=O)c1ccccc1S(=O)c1ccccc1C#N` (stereo unspecified): -7.43%. Next, `COc1ccc(NC(=O)CN(C)C(=O)c2cc(-c3ccc(C)o3)nc3ccccc23)cc1`: 30.3%; `Cc1cccc(NC(=O)c2cccc(S(=O)(=O)N3CCCC3)c2)n1`: -8.96%; `O=C1Nc2cc(C(=O)N3CCC(N4CCCCC4)CC3)ccc2S/C1=C\c1ccccc1`: 54.5% (active).

Consider `Cc1cccc(Nc2ccccc2C(=O)NCc2ccco2)c1C`, for which the inhibition is 54.5% (active). As to `CC(C)CN1CCNC(=O)C1CC(=O)N(C)CC1CCOCC1` (stereo unspecified), the inhibition is 11.5%. With `Cc1ccc(S(=O)(=O)NCC(=O)N(CC(=O)NC2CCCCC2)Cc2ccco2)cc1`, the inhibition is -4.29%. For the compound `CCN1C[C@@H]2[C@@H]3C(=O)N(Cc4ccccc4)C(=O)[C@@H]3[C@](Cc3ccccc3)(C(=O)OC)N2C1=NC1CCCCC1`, the inhibition is 44.3%. For the compound `CSc1nnc(NC(=O)c2nc(S(=O)(=O)Cc3ccc(C)cc3)ncc2Cl)s1`, the inhibition is 98.2% (active). The same measure for `COc1ccc(CC(=O)N/N=C(\C)c2ccccn2)cc1`: 56.7% (active); for `O=C(NC(=S)Nc1ccc(Cl)cc1Cl)C1CC1`: -39.2%; for `Cc1ccc(Nc2nc(N3CCOCC3)nc(N3CCOCC3)n2)cc1Cl`: 48.2%.

Consider `c1ccc(-c2cc3c(NCC4COc5ccccc5O4)ncnc3s2)cc1` (stereo unspecified), for which the inhibition was 31.6%.

Take `C=CCn1c(SCC(=O)NCCCO)nc2sc3c(c2c1=O)CCC3`: the inhibition was 0.393%.

Turning to `CCN(CCCNC(=O)CSc1cc(=O)n(C)c2cc(Cl)ccc12)Cc1ccccc1`, the inhibition was 54.7% (active).

As to `O=C(NNC1CC(=O)N(c2cccc(Cl)c2)C1=O)c1cccnc1` (stereo unspecified), the inhibition is 14.9%.

With `COc1ccc(NC(=O)c2sc3nc(C)nc(N4CCN(c5ccccn5)CC4)c3c2C)c(OC)c1`, the inhibition was 36.5%. For `Cc1cccc(C)c1NC(=O)CSc1ccc([N+](=O)[O-])cn1`, the inhibition was 7.43%. As for `C[C@@H]1C(c2ccc(F)cc2)=NN(c2ccc(Br)cc2)[C@H]1C(=O)N1CCOC1=O`, the inhibition was 9.83%. As for `CC(=O)Nc1ccccc1NC(=O)c1cc(C)cc(C)c1`, the inhibition was -1.21%. Next, `CCc1cccc(NC(=O)CCC(=O)O)c1`: 3.13%. In the case of `O=[N+]([O-])c1ccccc1/C=C/CN1CCC(O)CC1`, the inhibition is -3.09%.

For `CC(O)CN(Cc1ccc(Cl)cc1)CC(C)O` (stereo unspecified), the inhibition was 14.3%. As for `COC(=O)c1ccc(C)c(NC(=O)Cn2c(C)csc2=O)c1`, the inhibition is 26.8%. `O=C(Nc1cc(Cl)cc(Cl)c1)C(NCCCO)c1ccccc1` (stereo unspecified): the inhibition was 14.1%. Consider `Cc1ccc(S(=O)(=O)N(C)C)cc1NC(=O)/C=C/c1cccs1`, for which the inhibition was 30.7%.

Take `S=C1SCN(CCN2CCOCC2)CN1Cc1ccccc1`: the inhibition is 19%. `OCCCNC(c1ccccc1)c1ccc(O)cc1` (stereo unspecified): the inhibition was 4.25%. Next, `CC(C)(C)C(=O)NC1CC2CCCC(C1)N2C(=O)Nc1ccccc1F` (stereo unspecified): -1.01%.

Take `CCc1cccc(NC(=O)COC(=O)c2cc(=O)c3ccccc3o2)c1`: the inhibition was 13.3%. For `Cc1ccc(OCC(O)CN2CCN(CC(O)COc3ccc(C)cc3Cl)CC2)c(Cl)c1` (stereo unspecified), the inhibition was 73.5% (active). Next, `Cc1ccc(C(=O)NNC(=O)c2cccs2)cc1`: -2.54%. As for `CC(=O)C(CC(=O)N1CCCC1)C(=O)Nc1ccc(Cl)cc1` (stereo unspecified), the inhibition was -3.54%. For the compound `COc1ccc(Oc2cn[nH]c2-c2ccc(OC)cc2O)cc1`, the inhibition is 14.4%. Take `CCOC(=O)CCCNC(=O)COC(=O)c1cc(Br)c(Br)s1`: the inhibition was 12%. With `CC(C)c1ccc(NC(=O)C2CCCN(S(=O)(=O)c3cccnc3)C2)cc1` (stereo unspecified), the inhibition was 20.9%.

For the compound `CC(C)Oc1c(Br)cc(Br)cc1/C=N/NC(N)=S`, the inhibition is 57.4% (active). In the case of `COc1ccc(CNC(=O)c2nnn(CC(=O)Nc3cc(C)cc(C)c3)c2N)cc1`, the inhibition was 48.3%.

For the compound `CCC(C)c1ccccc1NC(=O)CN(C)CC(=O)Nc1ccccc1SC` (stereo unspecified), the inhibition is 9.56%. With `C=CCOc1c2ccc(C(=O)N(CC)c3ccc(OC)cc3)cc2nn1C`, the inhibition is 13.6%. In the case of `Cc1c(C(=O)NCCN2CCOCC2)sc2nc(-c3ccc(F)cc3)cn12`, the inhibition is 7.76%. Take `CC(C(=O)O)N1C(=O)c2cccc3cccc1c23` (stereo unspecified): the inhibition is 14.4%. In the case of `Cn1c(N)cc(-c2ccc(F)cc2)c(C#N)c1=O`, the inhibition was 14%.

Turning to `COc1cc(C(=O)Nc2cc(C(F)(F)F)ccc2N2CCOCC2)ccc1O`, the inhibition is 15.4%. As to `CCN(CC)c1ccc(/C=N/Nc2nc(C)cc(C)n2)c(O)c1`, the inhibition was 72.9% (active). In the case of `CC1CCC(N2CC(=O)N(Cc3ccc4c(c3)OCO4)C(c3ccc(F)cc3)C2=O)CC1` (stereo unspecified), the inhibition was -7.03%.

On to `Cc1ccc(C)c(N2CCN(C(=O)CCCCn3c(=O)[nH]c4ccccc4c3=O)CC2)c1`, for which the inhibition was 8.89%. As for `Cc1ccc(/C=C/C(=O)O)cc1S(=O)(=O)N1CCC(Cc2ccccc2)CC1`, the inhibition was -1.19%.

As to `COc1ccc(Br)cc1C(=O)NC(=S)Nc1cc(-c2nc3ccccc3[nH]2)ccc1C`, the inhibition was 81.4% (active). On to `CCc1ccc(CNC(=O)C2CCN(c3nnc(C)c4c(C)n(-c5ccc(C)cc5)nc34)CC2)cc1`, for which the inhibition is 89% (active). As to `CC(C)CCN1CCC(C)(NC(=O)c2ccccc2)C1=O` (stereo unspecified), the inhibition is -21.2%. Next, `O=C(COC(=O)c1cccnc1Cl)Nc1ccc(S(=O)(=O)N2CCOCC2)cc1`: 5.66%; `C=C(C)C(=O)Nc1cccc(C2=NOC3(C2)C[C@H](C(N)=O)N(C(=O)C(c2ccccc2)c2ccccc2)C3)c1` (stereo partly specified): 16.4%. On to `Cn1c2c(c(=O)n(C)c1=O)C(c1cccc(F)c1)C(C#N)=C(N)O2` (stereo unspecified), for which the inhibition was -0.62%. Next, `CC1(C)CC(=O)C=C(c2cccc3c2Oc2ccccc2S3)C1`: 2.33%; `CCOC(=O)c1ccc(NC(=O)c2c(N)n(C)c(=O)[nH]c2=O)cc1`: 5.07%. Next, `O=C(NC(=S)Nc1ccc2oc(=O)ccc2c1)c1ccc(-c2cccc(Cl)c2Cl)o1`: 80.7% (active); `CC1=C(C(=O)OC2CCCCC2)C(c2cccnc2)n2ncnc2N1` (stereo unspecified): 18.3%; `Cc1ccc2c(c1)N(CC(=O)N(Cc1ccccn1)Cc1ccco1)C(=O)C(C(C)C)O2` (stereo unspecified): 2.25%. Next, `O=c1[nH]nc(SCCS(=O)(=O)c2ccc(F)cc2)n1-c1ccccc1C(F)(F)F`: 25.1%; `COc1cc(C(=O)OCc2cc(=O)n3ccsc3n2)ccc1OC(C)C`: -18.9%; `CCn1c(CSCc2c(Cl)cccc2Cl)n[nH]c1=S`: 7.91%.

Take `Cc1cc(=O)n2nc(N3CCC(C(=O)Nc4c(F)c(F)c(F)c(F)c4F)CC3)sc2n1`: the inhibition was 8.91%. For `Cc1cnc(C(=O)OCC(=O)Nc2ccc(Cl)cc2Cl)cn1`, the inhibition was 21.4%. Next, `Cc1ccc(CC(=O)N(C)CC(=O)N(CC(C)C)c2c(N)n(CC(C)C)c(=O)[nH]c2=O)cc1C`: -20.2%. Regarding `O=C1NC2(CCCCC2)N=C1c1ccccc1`, the inhibition was 4.91%.

On to `CC(NC(=O)c1ccc(N2CCNCC2)c([N+](=O)[O-])c1)C12CC3CC(CC(C3)C1)C2` (stereo unspecified), for which the inhibition was 101% (active).

`Cn1nccc1C(=O)NC1CCCc2c1cnn2-c1ccc(F)cc1F` (stereo unspecified): the inhibition is 26.9%. Consider `CC(C)Oc1ccc(CCC(=O)NNC(=S)NCc2ccccc2)cc1`, for which the inhibition was -12.8%. `CSCCC1NC(=O)N(CC(=O)Nc2cccc(S(=O)(=O)N3CCCCCC3)c2)C1=O` (stereo unspecified): the inhibition was 2.6%.

`O=C(Nc1cnn(Cc2ccc(Cl)cc2)c1)C1CCCC1`: the inhibition was 20.2%. In the case of `CC1(C)Cc2nc3sc4c(SCC(=O)NC(c5ccccc5)c5ccccc5)ncnc4c3cc2CO1`, the inhibition was 71.8% (active). Regarding `CCc1ccc(N(CC)c2ncnc3nc[nH]c23)cc1`, the inhibition is 63% (active). For `COc1ccc(CNC(=O)C2CCCC2)cc1`, the inhibition was 1.84%. Next, `COc1ccc(CNC(=O)CN(C(=O)c2csnn2)c2cnc3ccccc3c2)cc1`: 12.6%; `CCOc1ccc(Nc2nc(Cl)nc(N3CCN(c4ccc(OC)cc4)CC3)n2)cc1`: 7.3%. Next, `COc1cccc(OC)c1C(=O)Nc1sc2c(c1C(N)=O)CCCC2`: 19%; `Cc1cccc(C)c1NC(=O)CCS(=O)(=O)c1cccc2nsnc12`: -1.39%; `COc1ccc(NC(=O)/C(Cl)=C(/Cl)S(=O)Cc2ccc(C)cc2)cn1` (stereo unspecified): 91.5% (active).

As to `O=S(=O)(Nc1cccc(-c2ccc(N3CCOCC3)nn2)c1)c1ccc(Cl)c(Cl)c1`, the inhibition was -21.1%. Take `CCCCC(O)(CCCC)C(=O)NN(C(=O)CCl)c1ccccc1`: the inhibition was 87.3% (active). As for `COC(=O)c1ccccc1NC(=O)C1CC(=O)N(c2ccc(OC)cc2)C1` (stereo unspecified), the inhibition was 15.5%.

As for `CCCCCCCCCCOC(=O)C[N+](C)(C)CC1CCCCC1O` (stereo unspecified), the inhibition is 23.5%.

For the compound `CC(=O)c1c(OCC(=O)N(C)C2CCCCC2)ccc2c(C)cc(=O)oc12`, the inhibition is 4.3%. The same measure for `O=C(CN(c1cccc(Cl)c1)S(=O)(=O)c1ccccc1)NN=C1CCCC1`: -14%.

The values above are taken from PubChem BioAssay AID485346 (Sanford-Burnham Center for Chemical Genomics, 2010).
